Measured values taken from PubChem BioAssay (NCATS).
Values joined by “and” are separate entries in the source; they are usually repeats but may differ in a detail not shown here. Identical values can stand only once. Results filed as inconclusive are left out. Some compounds were tested as several samples or in several runs, with calls that do not always agree. Active and inactive are the calls of the source. Calls come from the whole dose curve; as a rule, active = well fitted curve in the direction sought with a large enough effect; inconclusive = small, poorly fitted or top-dose-only effect, or another doubt; inactive = no such curve, though single readings can be large; an effect the other way counts as inactive or inconclusive.

Columns and labels:
CRL-7250 = normal cell line; assay: Cytotoxic Profiling of Annotated Libraries Using Quantitative High-Throughput Screening (AID 1296008); settings: Five cell lines viability, CellTiter-Glo ATP luminescence, 48-72 h; max response: active compounds read low; note: nearly all actives have a fitted effect of over 60% in size; for max response: % is set by controls: 0 for no effect and ±100 for the full control effect
Procedure, shortened: (§1)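 Cells exposed to compounds for 48 or 72 hr at 37 degrees Celsius. Viability read as ATP-coupled luminescence with CellTiter-Glo after 10 min at room temperature.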

HEK293 = assay: as above; settings: Five cell lines viability, CellTiter-Glo ATP luminescence, 48-72 h; max response: active compounds read low
Procedure, shortened: as §1

KB-3-1 = assay: as above; settings: Five cell lines viability, CellTiter-Glo ATP luminescence, 48-72 h; max response: active compounds read low
Procedure, shortened: as §1

NIH3T3 [1] = assay: as above; settings: Five cell lines viability, CellTiter-Glo ATP luminescence, 48-72 h; max response: active compounds read low
Procedure, shortened: as §1

MCC-26 = assay: qHTS assay to identify novel small-molecules to repurpose for Merkel cell carcinoma treatment (AID 1296009); settings: MCC and control cell lines, CellTiter-Glo viability, 72 h; series mostly up to 46 µM; note: nearly all actives have a fitted effect of over 60% in size
Procedure, shortened: (§2)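 Cells were treated for 72 hr at 37 degree celsius with compounds in 8- or 11-point dose response. Viability was read by CellTiter-Glo luminescence, normalized to no-cell (cytotoxicity) and DMSO controls.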

MKL-2 = assay: as above; settings: MCC and control cell lines, CellTiter-Glo viability, 72 h; series mostly up to 46 µM
Procedure, shortened: as §2

CAOV3 = assay: Primary qHTS to identify gynecologic anti-cancer compounds using libraries of approved drugs and bioactive compounds (AID 1345084); settings: Gynecologic cancer cell panel viability, ATPlite luminescence, 48 h; series mostly up to 57.5 µM; note: nearly all actives have a fitted effect of over 55% in size
Procedure, shortened: (§3)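 Five-concentration response, 48 h; readout is ATP-driven luciferase luminescence.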

CASKI = assay: as above; settings: Gynecologic cancer cell panel viability, ATPlite luminescence, 48 h; series mostly up to 57.5 µM
Procedure, shortened: as §3

Es-2 = assay: as above; settings: Gynecologic cancer cell panel viability, ATPlite luminescence, 48 h; series mostly up to 57.5 µM
Procedure, shortened: as §3

HaCat [2] = assay: Cytotoxic Profiling of Annotated Libraries Using Quantitative High-Throughput Screening (AID 1296008); settings: Five cell lines viability, CellTiter-Glo ATP luminescence, 48-72 h; max response: active compounds read low; note: nearly all actives have a fitted effect of over 60% in size; for max response: % is set by controls: 0 for no effect and ±100 for the full control effect
Procedure, shortened: as §1

MCC-13 = assay: qHTS assay to identify novel small-molecules to repurpose for Merkel cell carcinoma treatment (AID 1296009); settings: MCC and control cell lines, CellTiter-Glo viability, 72 h; series mostly up to 46 µM; note: nearly all actives have a fitted effect of over 60% in size
Procedure, shortened: as §2

MKL-1 = assay: as above; settings: MCC and control cell lines, CellTiter-Glo viability, 72 h; series mostly up to 46 µM
Procedure, shortened: as §2

UISO = assay: as above; settings: MCC and control cell lines, CellTiter-Glo viability, 72 h; series mostly up to 46 µM
Procedure, shortened: as §2

WaGa = assay: as above; settings: MCC and control cell lines, CellTiter-Glo viability, 72 h; series mostly up to 46 µM
Procedure, shortened: as §2

HACAT [3] = assay: as above; settings: MCC and control cell lines, CellTiter-Glo viability, 72 h; at 44.8 µM (top of the series) unless noted
Procedure, shortened: as §2

C33A = assay: Primary qHTS to identify gynecologic anti-cancer compounds using libraries of approved drugs and bioactive compounds (AID 1345084); settings: Gynecologic cancer cell panel viability, ATPlite luminescence, 48 h; series mostly up to 57.5 µM; note: nearly all actives have a fitted effect of over 55% in size
Procedure, shortened: as §3

HEK293T = assay: qHTS assay to identify novel small-molecules to repurpose for Merkel cell carcinoma treatment (AID 1296009); settings: MCC and control cell lines, CellTiter-Glo viability, 72 h; at 44.8 µM (top of the series); note: nearly all actives have a fitted effect of over 60% in size
Procedure, shortened: as §2

NIH3T3 [4] = assay: as above; settings: MCC and control cell lines, CellTiter-Glo viability, 72 h; at 44.8 µM (top of the series) unless noted
Procedure, shortened: as §2

TAB165 = assay: qHTS profiling for inhibitors of Plasmodium falciparum proliferation (AID 504749); note: nearly all actives have a fitted effect of over 60% in size; settings: P. falciparum in erythrocytes, SYBR Green DNA, 72 h; series mostly up to 28.7 µM
Procedure, shortened: (§4)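 P. falciparum-infected erythrocytes (0.3% parasitemia, 2.5% hematocrit) incubated with compound 72 h at 37 C, 5% CO2. Parasite DNA detected by SYBR Green after lysis, overnight at room temperature; normalised to 0.29 uM artemisinin and DMSO.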

W2 = assay: as above; settings: P. falciparum in erythrocytes, SYBR Green DNA, 72 h; series mostly up to 28.7 µM
Procedure, shortened: as §4
Potency is the fitted concentration of half-maximal effect.

CCn1c(-c2nonc2N)nc2cnc(Oc3cccc(NC(=O)c4ccc(OCCN5CCOCC5)cc4)c3)cc21
active: Potency (CRL-7250) 20.9 µM | Potency (HEK293) 11.8 µM | Potency (KB-3-1) 5.9 µM | Potency (NIH3T3 [1]) 14.8 µM
inactive: Potency (MCC-26) | Potency (MKL-2)

CNC(=O)c1ccccc1Sc1ccc2c(/C=C/c3ccccn3)n[nH]c2c1
active: Potency (CRL-7250) 5.8 µM | Potency (HEK293) 23.7 µM and 14.6 µM | Potency (KB-3-1) 11.6 µM | Potency (NIH3T3 [1]) 8.41 µM and 7.31 µM | Potency (CAOV3) 10 µM and 8.91 µM | Potency (CASKI) 11.2 µM | Potency (Es-2) 15.8 µM and 17.8 µM
inactive: max response (KB-3-1) -28.7% | Potency (MCC-26)

COc1ccccc1-c1cccc(-c2c(O)c3cc(C#N)c(Cl)cc3[nH]c2=O)c1
active: Potency (CRL-7250) 8.55 µM | Potency (HEK293) 3.4 µM | Potency (HaCat [2]) 19.1 µM | Potency (NIH3T3 [1]) 21.5 µM
inactive: max response (KB-3-1) -25.1% | Potency (MCC-13) | Potency (MKL-1) | Potency (MKL-2) | Potency (UISO) | Potency (WaGa)

CCCC(CCC)C(=O)O
inactive: max response (CRL-7250) -7.38% and -1.13% | max response (HEK293) -7.93% and 2.58% | max response (KB-3-1) 5.52% and 6.84% | max response (NIH3T3 [1]) 0.659% | outcome (HACAT [3]) | Potency (MCC-13) | Potency (MKL-1) | Potency (MKL-2) | Potency (UISO) | Potency (WaGa) | Potency (C33A) | Potency (CAOV3) | Potency (CASKI) | Potency (Es-2)

OC(CCN1CCCCC1)(c1ccccc1)C1CC2C=CC1C2 (stereo not drawn)
inactive: outcome (CRL-7250) | outcome (HEK293) | max response (KB-3-1) -2.63% and -12.8% | outcome (KB-3-1) | outcome (NIH3T3 [1]) | outcome (HACAT [3]) | outcome (HEK293T) | Potency (MCC-13) | Potency (MCC-26) | Potency (MKL-1) | Potency (MKL-2) | outcome (NIH3T3 [4]) | Potency (UISO) | Potency (WaGa) | Potency (C33A) | Potency (CAOV3) | Potency (CASKI) | Potency (Es-2)

O=C1[C@H](Cc2ccc(O)cc2)N2C(=O)CCN(C(=O)NCc3ccccc3)[C@H]2CN1Cc1cccc2ccccc12
inactive: max response (CRL-7250) -59.7% | Potency (MCC-26)
active: Potency (HEK293) 2.09 µM | Potency (HaCat [2]) 2.96 µM | Potency (KB-3-1) 16.6 µM | Potency (MKL-1) 14.8 µM | Potency (UISO) 4.69 µM | Potency (WaGa) 13.2 µM

COc1ccc(-c2ccc3c(N4CCOC[C@H]4C)nc(N4CCOC[C@H]4C)nc3n2)cc1CO
active: Potency (CRL-7250) 0.0093 µM | Potency (HEK293) 0.0166 µM | Potency (KB-3-1) 0.0118 µM | Potency (NIH3T3 [1]) 0.0662 µM

Nc1nc2[nH]cc(CCc3ccc(C(=O)N[C@@H](CCC(=O)O)C(=O)O)cc3)c2c(=O)[nH]1
active: Potency (HEK293) 1.48 µM | Potency (NIH3T3 [1]) 1.18 µM | Potency (WaGa) 2.35 µM
inactive: max response (CRL-7250) -1.95% | max response (KB-3-1) -20.9% and 0.617% | Potency (MCC-13) | Potency (MKL-1) | Potency (MKL-2)

Cn1cc(-c2ccc3nnc(C(F)(F)c4ccc5ncccc5c4)n3n2)cn1
inactive: max response (CRL-7250) -14.4% | max response (HEK293) -1.08% | max response (KB-3-1) 5.05% and 7.07% | max response (NIH3T3 [1]) -35.7% | Potency (MCC-13) | Potency (MCC-26) | Potency (MKL-1) | Potency (MKL-2) | Potency (UISO) | Potency (WaGa) | Potency (C33A) | Potency (CAOV3) | Potency (CASKI) | Potency (Es-2)

OC(CN1CCC(Cc2ccc(F)cc2)CC1)c1ccc(Cl)cc1 (stereo not drawn)
inactive: max response (CRL-7250) 0.243% and -6.71% | max response (HEK293) -10.6% and 0.0097% | max response (KB-3-1) -3.87% and 8.37% | max response (NIH3T3 [1]) 0.966% and 1.02% | outcome (HACAT [3]) | Potency (MCC-13) | Potency (MKL-1) | Potency (MKL-2) | Potency (UISO) | Potency (WaGa) | Potency (C33A) | Potency (CAOV3) | Potency (CASKI) | Potency (Es-2)
active: Potency (TAB165) 1.26 µM | Potency (W2) 379 nM

CCCS(=O)(=O)Nc1ccc(F)c(C(=O)c2c[nH]c3ncc(Cl)cc23)c1F
inactive: max response (CRL-7250) -1.21% | max response (HaCat [2]) -1.82% | max response (KB-3-1) -9.42% and -0.0181% | max response (NIH3T3 [1]) -18.6% | Potency (MCC-13) | Potency (MKL-1) | Potency (MKL-2) | Potency (WaGa) | Potency (C33A) | Potency (CAOV3) | Potency (CASKI)
active: Potency (HEK293) 14.8 µM

C#Cc1cccc(Nc2ncnc3cc(OCCOC)c(OCCOC)cc23)c1
active: Potency (W2) 4260 nM | Potency (CRL-7250) 18.7 µM and 8.41 µM | Potency (HEK293) 16.6 µM | Potency (HaCat [2]) 5.9 µM and 944 nM and 651 nM | Potency (WaGa) 29.6 µM
inactive: max response (KB-3-1) -10.3% and -1.91% | Potency (MCC-13) | Potency (MKL-1) | Potency (MKL-2) | Potency (C33A) | Potency (CASKI) | Potency (Es-2)

CCOc1cc(C=C2C(=O)N(c3ccccc3)N=C2C)cc(Cl)c1OCC(=O)OC
inactive: max response (CRL-7250) 3.6% | max response (HEK293) 0.832% | max response (KB-3-1) 4.4% | max response (NIH3T3 [1]) -3.61% | outcome (HACAT [3]) | Potency (MCC-13) | Potency (MKL-1) | Potency (MKL-2) | Potency (UISO) | Potency (WaGa)

O=c1[nH]cnc2[nH]ncc12
inactive: Potency (TAB165) | Potency (W2) | max response (CRL-7250) 2.71% and -1.4% | max response (HEK293) -10.4% | max response (KB-3-1) 2.11% and 5.17% | max response (NIH3T3 [1]) 4.86% and -3.07% | outcome (HACAT [3]) | Potency (MCC-13) | Potency (MCC-26) | Potency (MKL-1) | Potency (MKL-2) | Potency (UISO) | Potency (WaGa) | Potency (C33A) | Potency (CAOV3) | Potency (CASKI) | Potency (Es-2)
